The campaign covered roughly 5,500 compounds. About 2,000 (36%) were called active. About 18% were inconclusive and are not listed. No stated cut-off is given here; in the data, active means normalized growth mostly below about 0.91 (no sharp cut-off); inconclusive means no clear call, values can overlap the other calls; inactive means mostly above about 0.92. The list shows a part of the results.
Test: chemical genetic growth profiling, strain panel (AID 1159580);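 further: tested at 20 µM; growth read once vehicle control cultures reached saturation at 30 °C; 1 = growth at the plate median or of vehicle wells; lower values mean less growth of the strain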
Conditions: S. cerevisiae deletion strains, growth OD

Measured: normalized growth

OC(=Cc1nc2ccccc2nc1C=C(O)c1ccc(Cl)cc1)c1ccc(Cl)cc1
inactive: locus YAR019C, strain CDC15, active compounds read low 0.993 | locus YBL105C, strain PKC1, active compounds read low 0.974 | locus YBR135W, strain CKS1, active compounds read low 0.983 | locus YBR136W, strain MEC1, active compounds read low 0.967 | locus YBR160W, strain CDC28, active compounds read low 0.984 | locus YDL017W, strain CDC7, active compounds read low 0.98 | locus YDL028C, strain MPS1, active compounds read low 0.97 | locus YDL101C, strain DUN1, active compounds read low 0.977 | locus YDL108W, strain KIN28, active compounds read low 0.961 | locus YDL132W, strain cdc53, active compounds read low 0.995 | locus YDL214C, strain PRR2, active compounds read low 0.895 | locus YDR052C, strain DBF4, active compounds read low 0.981 | locus YDR054C, strain cdc34, active compounds read low 0.972 | locus YDR226W, strain ADK1, active compounds read low 0.969 | locus YDR477W, strain SNF1, active compounds read low 0.856 | locus YER123W, strain YCK3, active compounds read low 0.85 | locus YER133W, strain GLC7, active compounds read low 0.9 | locus YFL009W, strain cdc4, active compounds read low 0.976 | locus YFL029C, strain CAK1, active compounds read low 0.976 | locus YFR003C, strain YPI1, active compounds read low 0.978 | locus YFR019W, strain FAB1, active compounds read low 0.918 | locus YFR028C, strain CDC14, active compounds read low 0.987 | locus YGR040W, strain KSS1, active compounds read low 0.855 | locus YGR052W, strain FMP48, active compounds read low 0.903 | locus YGR092W, strain DBF2, active compounds read low 0.793 | locus YHR030C, strain SLT2, active compounds read low 0.874 | locus YHR079C, strain IRE1, active compounds read low 0.96 | locus YHR082C, strain KSP1, active compounds read low 0.851 | locus YHR205W, strain SCH9, active compounds read low 0.882 | locus YIL147C, strain SLN1, active compounds read low 0.958 | locus YJL095W, strain BCK1, active compounds read low 0.933 | locus YJL128C, strain PBS2, active compounds read low 0.965 | locus YJL157C, strain FAR1, active compounds read low 0.84 | locus YJR016C, strain ILV3, active compounds read low 0.977 | locus YJR066W, strain TOR1 (second series), active compounds read low 0.852 | locus YJR066W, strain TOR1, active compounds read low 0.889 | locus YKL048C, strain ELM1, active compounds read low 0.868 | locus YKL067W, strain YNK1, active compounds read low 0.871 | locus YKL101W, strain HSL1, active compounds read low 0.8 | locus YKL193C, strain SDS22, active compounds read low 1 | locus YKL203C, strain TOR2, active compounds read low 0.932 | locus YLR113W, strain HOG1, active compounds read low 0.902 | locus YLR133W, strain CKI1, active compounds read low 0.884 | locus YLR403W, strain SFP1, active compounds read low 0.904 | locus YML070W, strain DAK1, active compounds read low 0.855 | locus YMR001C, strain CDC5, active compounds read low 0.992 | locus YMR205C, strain PFK2 (second series), active compounds read low 0.859 | locus YMR277W, strain FCP1, active compounds read low 0.977 | locus YNL006W, strain LST8, active compounds read low 0.982 | locus YNL020C, strain ARK1, active compounds read low 0.851 | locus YNL161W, strain CBK1, active compounds read low 0.983 | locus YNL183C, strain NPR1, active compounds read low 0.921 | locus YNL207W, strain RIO2, active compounds read low 0.966 | locus YNL222W, strain SSU72, active compounds read low 0.982 | locus YNL307C, strain MCK1 (second series), active compounds read low 0.823 | locus YOL078W, strain AVO1, active compounds read low 0.982 | locus YOL136C, strain PFK27, active compounds read low 0.867 | locus YOR061W, strain CKA2, active compounds read low 0.769 | locus YOR119C, strain RIO1, active compounds read low 0.921 | locus YOR231W, strain MKK1, active compounds read low 0.936 | locus YOR329C, strain SCD5, active compounds read low 0.983 | locus YPL031C, strain PHO85, active compounds read low 0.843 | locus YPL153C, strain RAD53, active compounds read low 0.862 | locus YPL204W, strain HRR25, active compounds read low 0.89 | locus YPL209C, strain IPL1, active compounds read low 0.979 | locus YPL256C, strain CLN2, active compounds read low 0.941 | locus YPR025C, strain CCL1, active compounds read low 0.979 | locus YPR106W, strain ISR1, active compounds read low 0.962 | locus YPR111W, strain DBF20, active compounds read low 0.954 | strain NNK1, active compounds read low 0.96 | strain TSCII, active compounds read low 0.989

From PubChem BioAssay AID1159580 (chemical genetic matrix, 2015)
